Experimental data as given in PubChem BioAssay (EPA / NIEHS).
Values joined by “and” are separate entries in the source; they are usually repeats but may differ in a detail not shown here. Equal values may be shown once. Where a structure was tested more than once in an assay, its records may differ in their call. Active and inactive are the calls of the source. The calls were made as follows: active = hit-call score of the fitted dose curve at least 0.9, where 1 is the maximum; inactive = score below 0.9.

assay: CCTE_Shafer_MEA_dev_burst_rate: CCTE's Neural Network Formation Assay for Burst Rate, Shafer Lab (AID 2284042)
Method: CCTE_Shafer_MEA_dev assay is conducted using Axion Biosystems 48 well microelectrode array (MEA) plates and Maestro recording system. Each well of the MEA plate contains a grid of 16 microelectrodes embedded in the culture surface. Electrically active cells, such as neurons, can be cultured over the electrodes, and electrical activity in these cells can be recorded extracellularly. The spontaneous firing of neurons is captured from each electrode on a microsecond timescale providing both temporally and spatially precise data. […] The CCTE_Shafer_MEA_dev assay uses primary cultures of rat cortical neurons. Recordings are made on days post-plating 5, 7, 9 and 12. As these cultures mature over time, neural networks develop functional activity and form cohesive networks in which electrical activity can be highly coordinated. CCTE_Shafer_MEA_dev_burst_rate is 1 of 19 assay components of the CCTE_Shafer_MEA_dev assay. It measures the frequency of single-electrode bursts (temporally-clustered groups of action potential firing) as the total number of bursts divided by the length of the recording in a microelectrode array (MEA) using Axion Biosystems Maestro 768 channel amplifier with the AxIS adaptive spike detector. The mean bursting rate is averaged across the active electrodes to report a well-mean value. To collapse across multiple recordings made on days post-plating 5, 7, 9 and 12, the trapezoidal area-under-the-curve of the component is calculated.Data from the assay component CCTE_Shafer_MEA_dev_burst_rate was analyzed into 1 assay endpoint. This assay endpoint, CCTE_Shafer_MEA_dev_burst_rate, was analyzed in the negative analysis fitting direction relative to DMSO as the negative control and baseline of activity. Using a type of functional reporter, gain or loss-of-signal activity can be used to understand electrical activity.
On the day prior to culture, each well was coated thoroughly with 150 uL of 0.05% polyethyleneimine (PEI, Sigma Cat P3143) in 50 mM HEPES (Sigma Cat H7523) at a pH of 8. The plate was incubated at 37C for one hour. PEI was rinsed out with 500 uL of sterile water three times. Plates were stored at 4C until the day of culture. This culture was plated at a seeding density of 1.5 x 10^5 cells/well on a 48-well MEA plate, prepared as described above. Cells were administered via a 25 uL media/laminin ([…]; Sigma Cat L2020-1MG) drop directly onto the microelectrode array, as adding the cells with the laminin results in better attachment than pre-coating with laminin. After 2 hours, an additional 475 uL of cortical media was added and the cells returned to the incubator. Exposure starts at day 0 of plating and is continued over twelve days of network development until the experiment is terminated. Cells are fed with fresh medium on DIV 5 and 9, following the recordings on those days. The entire volume of media in the well is exchanged and any vehicle or compound treatment is renewed. Complete details are found in OP-NHEERL/ISTD/SBB/TJS/2015-03-r0 (available on request, email shafer.tim@epa.gov). Measurement of the electrical activity is non-invasive, and recordings can be made from the same plate over multiple different days of the culture. In cortical neurons, this allows for the measurement of extracellular action potentials over the period during which networks form in the MEA plate.

| Structure (SMILES) | outcome | AC50 |
| --- | --- | --- |
| O=P(OCCCl)(OCCCl)OCCCl | inactive | – |
| CCC[CH2][Sn]([Cl])([CH2]CCC)[CH2]CCC | – | 0.043 µM (active) |
| CCNS(=O)(=O)C(F)(F)C(F)(F)C(F)(F)C(F)(F)C(F)(F)C(F)(F)C(F)(F)C(F)(F)F | inactive | – |
| COC(=O)Nc1nc2ccccc2[nH]1 | inactive | – |
| CCCCOC(=O)c1ccccc1C(=O)OCc1ccccc1 | inactive | – |
| Clc1ccc(C(c2ccc(Cl)cc2)C(Cl)Cl)cc1 | – | 8.68 µM (active) |
| CC(C)(O)c1cnn2c(-c3ccc(F)c(-c4c(F)cccc4C#N)c3)cnc2n1 | inactive | – |
| OCCOCCO | inactive | – |
| Clc1ccc(C(c2ccc(Cl)cc2)C(Cl)(Cl)Cl)cc1 | – | 7.69 µM (active) and 6.09 µM (active) |
| COP(=S)(OC)SCN1C(=O)c2ccccc2C1=O | inactive | 61.3 µM (active) |
| CC(C)(C)C(O)(CCc1ccc(Cl)cc1)Cn1cncn1 (stereo unspecified) | inactive | – |
| [Cl-].[Cl-].[Hg+2] | – | 0.923 µM (active) |
| CNC(=O)Oc1cccc2c1OC(C)(C)C2 | inactive | – |
| ClC1=C(Cl)C2(Cl)C3C(Cl)C=CC3C1(Cl)C2(Cl)Cl (stereo unspecified) | – | 2.74 µM (active) |
| CC(C)COC(=O)c1ccccc1C(=O)OCC(C)C | inactive | – |
| C1=Cc2cccc3cccc1c23 | inactive | – |
| Nc1cc(Cl)cc(C(=O)O)c1Cl | inactive | – |
| ClC1=C(Cl)[C@]2(Cl)[C@H]3[C@H]([C@@H]4C=C[C@H]3C4)[C@@]1(Cl)C2(Cl)Cl | – | 5.95 µM (active) |
| CN(C)[C@@H]1C(=O)C(C(N)=O)=C(O)[C@@]2(O)C(=O)C3=C(O)c4c(O)cccc4[C@@](C)(O)[C@H]3C[C@@H]12 | inactive | – |
| [O-][Cl+]O | inactive | – |
